Here are results for 54 molecules from ChEMBL document CHEMBL4888484, “Replenishing the malaria drug discovery pipeline: Screening and hit evaluation of the MMV Hit Generation Library 1 (HGL1) against asexual blood stage Plasmodium falciparum ,using a nano luciferase reporter read-out” (2022).

In all, about 150,000 compounds went through this assay and about 540 (0.36%) showed an effect of 50% or more. This excerpt belongs to a sample that is enriched for strong results.

The subject of the experiment is Plasmodium falciparum. Put plainly: Primary screen in NF54 nanoGlo assay, in single point, at 2uM, 72h; a lower Z score goes with more inhibition. The experiment is classed as functional, Erythrocyte. The following applies: timepoint 72 hour.
As a reminder, the % Inhibition is the drop in the measured response relative to a control, in per cent. For `Cc1ncsc1CN(C)[C@@H](C(=O)O)c1ccsc1`, the “% Inhibition” value is 3% and the Z score stood at -0.57.
In the same order, the values of `CC(C)Cn1c(CC2(CC(=O)NC3CCOCC3)CCCC2)nc2cccnc21` are -12% and 1.81.
In the same order, the values of `COc1ccc(C(=O)N[C@H]2CCOC3(CCOCC3)C2)c(C)c1` are 0% and 0.06.
Turning to `CC[n+]1c(/C=C/N(C)c2ccccc2)oc2ccc(-c3ccccc3)cc21`, the “% Inhibition” value is on record as 88% and the Z score was -9.92.
In the same order, the values of `CCOC(=O)N1CCC(n2ccnc2-c2nccn2C(C)C)CC1` are -11% and 1.32.
The matching figures for `CC1(C)C[C@@H](NC(=O)[C@H]2CC[C@H](Cn3cnc4ccccc4c3=O)CC2)CCO1`: -6% and 0.79.
In the same order, the values of `O=C(Nc1ccc(-n2cnnn2)cc1)c1coc(-c2ccccc2)n1` are -6% and 1.22.
In the case of `CN1CCN(C2(CNc3ccnc4ccccc34)CCCC2)CC1`, the “% Inhibition” value worked out at 99% and the Z score is given as -9.07.
As to `CCc1ccccc1S(=O)(=O)NC[C@H](C(=O)O)C(C)C`, the “% Inhibition” value is given as 2% and the Z score is listed as -0.45.
The matching figures for `CCc1noc(-c2cccnc2-n2cnc(C(=O)NCc3ccccc3F)c2)n1`: 35% and -3.92.
For the molecule `CCc1ncc(NC(=O)c2coc(-c3ccccc3)n2)cn1`, the “% Inhibition” value was -21% and the Z score was 2.66.
The matching figures for `Cn1nc(-c2nc(-c3cccc(F)c3)no2)c2c1CCN(C(=O)c1ccccn1)C2`: 12% and -1.38.
`NC(=O)[C@@H]1CCCN1C(=O)c1ccnc(OC2CCCCC2)c1`: the “% Inhibition” value worked out at 53% and the Z score is listed as 0.89.
As for `Cc1ccccc1C(=O)Cc1ncc[nH]1`, the “% Inhibition” value is given as 87% and the Z score was -5.77.
`O=C(C[n+]1nc(-c2n[n+](CC(=O)c3ccccc3)c3n2CCCCC3)n2c1CCCCC2)c1ccccc1`: the “% Inhibition” value is 6% and the Z score was -1.08.
The matching figures for `Cc1n[nH]c(C)c1CCCN(C)C(=O)c1cn2cccnc2n1`: 4% and -0.72.
The matching figures for `COc1cccc(C2c3[nH]c4ccccc4c3C[C@H]3C(=O)N(C4CCN(Cc5ccccc5)CC4)CC(=O)N23)c1` (stereo partly drawn): 15% and -1.95.
On to `CCOC(=O)c1cnc(N2CCN(Cc3cccnc3)CC2)s1`, for which the “% Inhibition” value was determined as -2% and the Z score was 0.17.
In the same order, the values of `Cc1c(-c2nn(-c3nc(C4CC4)cc(C(F)(F)F)n3)c(-c3cnn(C)c3C)c2Cl)cnn1C` are 76% and -8.32.
On to `NS(=O)(=O)c1cnc(N[C@H]2CCc3ccc(F)cc32)s1`, for which the “% Inhibition” value is listed as -3% and the Z score worked out at 0.33.
With `CNC(=O)CCCC(=O)Nc1ccc(Br)cc1O`, the “% Inhibition” value is on record as -9% and the Z score amounted to 0.88.
For the molecule `CC(O)CC(C)(C)CNC1CCCc2occc21` (stereo not drawn), the “% Inhibition” value is listed as 36% and the Z score was 0.84.
For `Cc1ccc(NC(=O)N2CCC(C(NC(=O)c3ccccc3)C(=O)N3CCCCC3C)CC2)cc1` (stereo not drawn), the “% Inhibition” value is reported as 70% and the Z score is given as 0.76.
For the molecule `O=C1Nc2ccc(F)cc2C12CCNC2c1ccc2c(c1)OCCO2` (stereo not drawn), the “% Inhibition” value is 31% and the Z score amounted to -3.54.
The matching figures for `CCN(CC)C[C@H](O)COc1ccc(Cl)cc1Cl`: 9% and -1.14.
In the same order, the values of `CNc1nc(NCCc2ccccc2)nc2ccccc12` are 83% and -8.48.
`COC[C@H]1CN(C)CC12CCN(C(=O)Cc1ccc(Cl)cc1)CC2`: the “% Inhibition” value worked out at 9% and the Z score is given as -1.07.
As for `O=C(NCCCc1ccccc1)c1ccc(CN2C(=O)CCn3nccc32)cc1`, the “% Inhibition” value is reported as 58% and the Z score is listed as -2.28.
In the same order, the values of `CN(CC(=O)Nc1cccc(F)c1)C(=O)C[C@@H]1C=CCC1` are 12% and -1.67.
As to `CCCCN(CCCNC(=O)[C@H]1CCCN(c2ncnc3onc(C)c23)C1)Cc1ccccc1`, the “% Inhibition” value is 5% and the Z score worked out at -0.69.
The matching figures for `CN(C)c1ccc(NC(=O)C2(N(Cc3ccccc3)C(=O)Cn3nnc4ccccc43)CCCC2)cc1`: 5% and -0.62.
As for `Cc1ccc(CC[C@H]2Nc3ccccc3C(c3ccccc3)(c3ccccc3)O2)o1`, the “% Inhibition” value is 81% and the Z score is -13.4.
In the same order, the values of `O=C(Nc1cccc(CNc2ncccn2)c1)c1ccco1` are -4% and 0.39.
As for `CC(C(=O)Nc1ccc(Cl)cn1)N1CCCC(c2ccn[nH]2)C1` (stereo not drawn), the “% Inhibition” value is 5% and the Z score came to -0.83.
As to `NC(=NCc1ccc(Cl)cn1)N1CCN(c2nccs2)CC1`, the “% Inhibition” value is -4% and the Z score was 0.42.
In the same order, the values of `COc1ccccc1-n1c(=O)n(C2CCCC2)c(=O)c2c1ncn2Cc1ccccc1Cl` are 37% and -4.79.
The matching figures for `CC1(C(=O)Nc2n[nH]c3cc(F)ccc23)CC2CCC1O2` (stereo not drawn): -7% and 1.08.
The matching figures for `Cc1ccc(CNC(=O)[C@]2(C)CCC(=O)N2CCCc2ccccc2)cc1`: -16% and 1.5.
Take `COCCCN(CCC(=O)NCCc1ccccc1)C(=O)c1cc(C)oc1C`: the “% Inhibition” value is 2% and the Z score was determined as -0.18.
The matching figures for `Cc1cc([C@H](Nc2ccccn2)c2ccccc2)c(NC(=O)c2ccccc2)s1`: 31% and -0.7.
The matching figures for `Cc1ccc(-c2nc(CC(=O)N3CCC(C(C)(C)C)C(O)C3)cs2)o1` (stereo not drawn): -3% and 0.35.
Consider `CCc1noc(C)c1C(=O)Nc1sc2c(c1C(N)=O)CCCCC2`, for which the “% Inhibition” value is given as -23% and the Z score came out at 2.07.
The matching figures for `COC[C@H](NCCc1cc(F)cc2c1OCOC2)C1CC1`: 63% and -8.98.
In the same order, the values of `O=C(c1cc(-c2ccccc2)n[nH]1)N1CCC(N2CCC(Oc3ccccc3F)CC2)CC1` are -12% and 1.48.
As for `COc1ccc(-c2n[nH]c3c2C(=O)C[C@@H](c2ccccc2)C3)cc1`, the “% Inhibition” value was determined as -5% and the Z score turned out to be 0.48.
With `COc1cc(Cl)c(C)cc1NC(=O)c1cnn[nH]1`, the “% Inhibition” value was -17% and the Z score is 3.31.
In the same order, the values of `O=C(Nc1onc2c1CCC2)c1ccc2ccccc2c1` are 76% and -8.19.
The matching figures for `O=C(O)c1cccc(CN2CCc3nc(C4CC4)ncc3C2)c1`: -13% and 1.45.
In the same order, the values of `COc1cccc(NC(=O)Cn2ccc3ccc(-c4nnc(C)o4)cc32)c1` are 7% and -0.81.
On to `O=C(N[C@H]1CCc2ncccc2C1)c1cccc(B(O)O)c1`, for which the “% Inhibition” value is -4% and the Z score came to 0.45.
As to `CC(C)CN1CCCC1C(=O)N1CCO[C@H]2CCC[C@H]21` (stereo partly drawn), the “% Inhibition” value is -5% and the Z score is given as 0.92.
In the same order, the values of `CC(C)(C)OC(=O)N1CC(CNC2(c3ncon3)CCC2)C1` are 9% and -1.69.
For the molecule `CCc1ccc(NC(=O)c2sc3nc(C)c(C(=O)Nc4ccc(C)cc4C)c(-c4ccccc4Cl)c3c2N)cc1`, the “% Inhibition” value was 40% and the Z score is given as -2.96.
The matching figures for `O=C(CN1CCCCC1)Nc1cc(C2CC2)nn1-c1ccccc1`: 1% and -0.24.
